Reference: PubChem BioAssay (NCATS)
Values joined by “and” are separate entries in the source; they are usually repeats but may differ in a detail not shown here. Equal entries are not always repeated. Inconclusive results are not listed. Active and inactive are the calls of the source. The call rests on the fitted dose curve; in most records, active means well fitted curve in the direction sought with a large enough effect; inconclusive means small, poorly fitted or top-dose-only effect, or another doubt; inactive means no such curve, though single readings can be large; an effect the other way counts as inactive or inconclusive.

Experiments:
[1] = Cell Viability - LYMP2-001 (AID 921);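 further: series mostly up to about 92 µM; 0% = DMSO only and full inhibition = tetraoctylammonium bromide control wells; nearly all actives have a fitted effect of over 70% in size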
Procedure, shortened: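 qHTS, 1536-well; lymphoblastoid cells, 24 hr compound, 37 C; ATP by CellTiter-Glo, 30 min RT; luminescence; Hill-fit AC50.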

[2] = MultiTox-Fluor Cytotoxicity Assay - LYMP1-001 - Dead Cells (AID 946)
Procedure, shortened: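 Seed 2500 LYMP1-001 cells/well, incubate 5 hr at 37 C; add compound, 16 hr at 37 C; add MultiTox-Fluor reagent, 60 min RT; read dead-cell fluorescence Ex/Em=485/520. Normalize to DMSO and 15 uM tetraoctylammonium bromide.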

[3] = MultiTox-Fluor Cytotoxicity Assay - LYMP1-001 - Live Cells (AID 947);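 further: 0% = DMSO only and full inhibition = tetraoctylammonium bromide control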
[4] = Cell Viability - LYMP1-002 - Assay at 16 hr (AID 948);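 further: 0% = DMSO alone and full effect = 92 µM tetraoctylammonium bromide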
Procedure, shortened: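 Acute cytotoxicity is scored as a concentration-dependent fall in intracellular ATP in a human lymphoblastoid line (LYMP1-002) after 16 hr compound exposure at 37 C, measured by luciferase luminescence.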

[5] = MultiTox-Fluor Cytotoxicity Assay - LYMP1-002 - Live Cells (AID 955); further: on the % scale 0 is the no-effect control and ±100 the full control effect
Procedure, shortened: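 Human lymphoblastoid LYMP1-002 cells, 2500/well in complete medium, rested 5 hr at 37 C, then exposed to compounds for 16 hr at 37 C. Live-cell protease cleavage of GF-AFC read by fluorescence (Ex/Em 405/510) after 60 min at room temperature; AC50 from Hill fits.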

[6] = MultiTox-Fluor Cytotoxicity Assay - LYMP1-002 - Dead Cells (AID 960); further: nearly all actives have a fitted effect of over 60% in size
Procedure, shortened: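 Human lymphoblastoid cells (LYMP1-002), 2500/well in complete medium, were exposed to compounds for 16 hr at 37 C. Dead-cell protease activity was read as bis-AAF-R110 fluorescence (Ex/Em 485/520), normalized to DMSO and 15 uM tetraoctylammonium bromide; AC50 from Hill fits.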

[7] = MultiTox-Fluor Cytotoxicity Assay - LYMP1-003 - Dead Cells (AID 961); further: nearly all actives have a fitted effect of over 70% in size
Procedure, shortened: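 LYMP1-003 lymphoblastoid, 2500 cells/well, 5 hr settle then 16 hr cpd at 37 C; MultiTox-Fluor reagent 60 min RT; Ex/Em 485/520 dead-cell signal; norm. DMSO = 0%, 15 uM tetraoctylammonium bromide = 100%; Hill AC50.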

[8] = MultiTox-Fluor Cytotoxicity Assay - LYMP1-003 - Live Cells (AID 962);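 further: 0% = DMSO only and full loss = 92 µM tetraoctylammonium bromide; cytotoxic hits lower the live-cell protease signal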
Procedure, shortened: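 LYMP1-003 human lymphoblastoid cells (2500/well) in complete medium were preincubated 5 hr at 37 C, then exposed to compounds for 16 hr at 37 C. Live-cell protease cleavage of GF-AFC read by fluorescence (Ex/Em 405/510); AC50 from Hill fits.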

[9] = Cell Viability - LYMP1-003 - Assay at 24 hr (AID 963);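 further: plate controls were DMSO only for no effect and tetraoctylammonium bromide positive control for full effect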
Procedure, shortened: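 Human lymphoblastoid LYMP1-003 cells (2500/well) were rested 5 hr at 37 C, then exposed to compounds in complete medium for 24 hr at 37 C. Cellular ATP was quantified by CellTiter-Glo luminescence, and AC50 values came from Hill fits of concentration-response data.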

[10] = Cell Viability - LYMP1-003 - Assay at 40 hr (AID 964); further: series mostly up to about 92 µM; on the % scale 0 is the no-effect control and ±100 the full control effect; nearly all actives have a fitted effect of over 60% in size
Procedure, shortened: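 Human lymphoblastoid LYMP1-003 cells, 2500/well in complete medium, rested 5 hr at 37 C, then exposed to compounds for 40 hr at 37 C. Viability read as intracellular ATP by CellTiter-Glo luminescence; AC50 from Hill fits of concentration-response data.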

[11] = Cell Viability - LYMP2-004 (AID 966);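 further: plate controls were DMSO only for no effect and tetraoctylammonium bromide control for full effect; nearly all actives have a fitted effect of over 65% in size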
Procedure, shortened: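 Human lymphoblastoid cells (2500/well) in complete medium were treated with compounds for 24 hr at 37 C, then intracellular ATP was measured by CellTiter-Glo luminescence. AC50 values came from Hill-equation fits of concentration-response data.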

[12] = Cell Viability - LYMP2-005 (AID 967);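 further: series mostly up to about 92 µM; plate controls were DMSO only for no effect and 92 µM tetraoctylammonium bromide control for full effect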
Procedure, shortened: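 qHTS viability screen in LYMP2-005 cells: 24 h at 37 C with compound, ATP luminescence via CellTiter-Glo, AC50 from Hill curves.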

[13] = Cell Viability - LYMP2-009 (AID 968);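 further: series mostly up to about 92 µM; 0% = DMSO alone and the full-kill end = tetraoctylammonium bromide at 92 µM; nearly all actives have a fitted effect of over 55% in size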
[14] = Cell Viability - LYMP2-011 (AID 969);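 further: 0% = DMSO only and full inhibition = 92 µM tetraoctylammonium bromide; nearly all actives have a fitted effect of over 60% in size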
Procedure, shortened: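 Human lymphoblastoid cells (2500/well) were plated in complete medium, preincubated 5 hr at 37 C, then exposed to compounds for 24 hr at 37 C. Intracellular ATP was read by CellTiter-Glo luminescence, and AC50 came from Hill-equation concentration-response fits.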

[15] = Cell Viability - LYMP2-013 (AID 970);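 further: series mostly up to about 92 µM; 0% = DMSO only and full inhibition = tetraoctylammonium bromide control; nearly all actives have a fitted effect of over 55% in size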
Procedure, shortened: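 Human lymphoblastoid cells, 2500/well, were preincubated 5 hr at 37 C, then treated with compounds for 24 hr at 37 C in complete medium. Intracellular ATP was read by CellTiter-Glo luminescence; AC50 from Hill-equation fits of concentration-response data.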

[16] = Cell Viability - LYMP2-015 (AID 971);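 further: 0% = DMSO only and full effect = 92 µM tetraoctylammonium bromide; nearly all actives have a fitted effect of over 55% in size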
Procedure, shortened: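 Human lymphoblastoid cells (2500/well) in complete medium were preincubated 5 hr at 37 C, then compound-treated 24 hr at 37 C. Intracellular ATP was read by CellTiter-Glo luminescence after 30 min at room temperature; AC50 came from Hill-equation concentration-response fits.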

[17] = Cell Viability - LYMP2-017 (AID 972); further: series mostly up to about 92 µM; on the % scale 0 is the no-effect control and ±100 the full control effect; nearly all actives have a fitted effect of over 55% in size
Procedure, shortened: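 Human lymphoblastoid cells (2500/well) were seeded in complete medium, held 5 hr at 37 C, then exposed to compounds for 24 hr at 37 C. Intracellular ATP was read by CellTiter-Glo luminescence after 30 min at room temperature, with AC50 values from Hill-equation fits.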

[18] = Cell Viability - LYMP2-019 (AID 973)
Procedure, shortened: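 Human lymphoblastoid cells were seeded at 2500 cells/well, preincubated 5 hr at 37 C, then exposed to compounds for 24 hr at 37 C in complete medium. Intracellular ATP was measured by CellTiter-Glo luminescence; AC50 from Hill fits.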

[19] = qHTS assay for cell viability of HEK293 cells (AID 743288); conditions: ATP luminescence (CellTiter-Glo), 18 h, stronger effect = lower value; further: on the % scale 0 is the no-effect control and ±100 the full control effect; nearly all actives have a fitted effect of over 50% in size
Procedure, shortened: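 The Tox21 protocol used parental HEK293 cells treated for 18 h at 37 C with compounds delivered by pintool; ATP-coupled luminescence after 30 min at room temperature gave viability.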

[20] = qHTS assay for cell viability of the p53RE-bla HCT-116 cell line (AID 743292)
Procedure, shortened: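 Luminescent ATP quantitation (CellTiter-Glo) served as the viability read-out; reagent was added after 16 h compound exposure at 37 C and read after 30 min at room temperature. Cells: p53RE-bla HCT-116, 4,000 per well.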

Measured: max response

C=CC(C)(O)CCC=C(C)C (stereo not given)
inactive: [1] | [2] | [3] | [4] | [5] | [6] | [7] | [8] | [9] | [10] | [11] | [12] | [13] | [14] | [15] | [16] | [17] | [18] | [19] 5.28% and -11.2% | [20]

COS(C)(=O)=O
inactive: [1] | [2] | [3] | [4] | [5] | [6] | [7] | [8] | [9] | [10] | [11] | [12] | [13] | [14] | [15] | [16] | [17] | [18] | [19] 1.66% | [20]

C=C(C)[C@H]1CC=C(C)C(=O)C1
inactive: [1] | [2] | [3] | [4] | [5] | [6] | [7] | [8] | [9] | [10] | [11] | [12] | [13] | [14] | [15] | [16] | [17] | [18] | [19] -10.1% and -1.01% | [20]

Cc1occc(=O)c1O
inactive: [1] | [2] | [3] | [4] | [5] | [6] | [7] | [8] | [9] | [10] | [11] | [12] | [13] | [14] | [15] | [16] | [17] | [18] | [19] 0.312% | [20]
